The text below walks through data of PubChem BioAssay (NCATS).

Test [1] can be described thus: qHTS assay for small molecule antagonists of peroxisome proliferator-activated receptor delta signaling (AID 588535; active means well fitted inhibition curve with a large enough effect in the signal ratio, with a control signal flat, not every such curve was filed as active; the % refers to the signal ratio;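 on max response: cells co-treated with a PPAR-delta agonist as stimulator during compound exposure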). The note with it: HEK293T PPARd-UAS-bla, beta-lactamase FRET ratio, 18 h; 460 nm channel. Put shortly: (§1)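 HEK293T PPAR-delta-UAS-bla cells, 4000/well, 2% charcoal/dextran FBS; 5 h 37 C; cpd titration; 18 h 37 C; CCF4 2 h RT; FI 460/530 nm; Hill fit → IC50, efficacy.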

Test [2] addresses Peroxisome proliferator-activated receptor delta (Homo sapiens) (UniProt Q03181). The description is as above. The settings on record: HEK293T PPARd-UAS-bla, beta-lactamase FRET ratio, 18 h; series mostly up to 76.7 µM. Put shortly:
as §1

Test [3] concerns the target Vitamin D3 receptor (Homo sapiens) (UniProt P11473). As to the kind of experiment: qHTS assay for small molecule antagonists of vitamin D receptor signaling (AID 588541; calls by dose curve;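 further: receptor activated by calcitriol during compound treatment; on the % scale 0 is the no-effect control and ±100 the full control effect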). The settings on record: HEK293T VDR-UAS-bla, beta-lactamase ratio, antagonist mode; series mostly up to 76.7 µM. Put shortly:
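Antagonist-mode beta-lactamase reporter assay: HEK293T VDR-UAS-bla cells were exposed to titrated compound alongside 1-alpha,25-dihydroxyvitamin D3 at 3 nM final for 16 h. Values were normalized to the 50 nM agonist control and DMSO basal, with IC50 and efficacy from Hill equation fits.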

Test [4] shares this target. Nature of the test: qHTS assay for small molecule agonists of vitamin D receptor signaling (AID 588543; calls by dose curve;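 further: 0% = DMSO basal and 100% = reference agonist control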). The note with it: HEK293T VDR-UAS-bla, beta-lactamase ratio, 16 h; series mostly up to 76.8 µM. Put shortly: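 Measured: β-lactamase reporter activity (CCF4, 405 nm excitation, 460/530 nm emission) in HEK293T VDR-UAS-bla cells after 16 h compound exposure at 37 °C. Normalization against 50 nM 1α,25-dihydroxyvitamin D3 and DMSO; Hill-fit EC50.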

For test [5], the target named is Retinoic acid receptor RXR-alpha (Homo sapiens) (UniProt P19793). As to the kind of experiment: qHTS assay for small molecule agonists of retinoid X receptor alpha signaling (AID 588544; calls by dose curve;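 further: 0% = DMSO basal wells and 100% = reference agonist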). The note with it: HEK293T RXRa-UAS-bla, beta-lactamase reporter, 18 h; series mostly up to 76.7 µM.
Retinoic acid receptor RXR-alpha (Homo sapiens), sequence (P19793 whole entry, looked up): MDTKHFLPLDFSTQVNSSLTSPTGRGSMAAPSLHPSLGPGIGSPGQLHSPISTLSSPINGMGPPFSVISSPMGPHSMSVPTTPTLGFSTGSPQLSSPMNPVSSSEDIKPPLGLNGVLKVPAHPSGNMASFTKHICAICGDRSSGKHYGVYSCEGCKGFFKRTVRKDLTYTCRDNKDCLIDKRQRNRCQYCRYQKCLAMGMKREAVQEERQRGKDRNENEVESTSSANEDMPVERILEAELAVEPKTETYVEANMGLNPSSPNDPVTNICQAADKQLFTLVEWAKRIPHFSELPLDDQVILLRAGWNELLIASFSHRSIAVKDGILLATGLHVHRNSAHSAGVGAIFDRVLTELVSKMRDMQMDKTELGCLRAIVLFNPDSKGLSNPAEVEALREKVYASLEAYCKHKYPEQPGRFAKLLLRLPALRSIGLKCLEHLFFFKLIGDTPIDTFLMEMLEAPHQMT
The target in test [6] is Thyroid hormone receptor beta (Homo sapiens) (UniProt P10828). Nature of the test: qHTS assay for small molecule agonists of thyroid hormone receptor beta signaling (AID 588545; calls by dose curve). The settings on record: TR-UAS-bla GripTite HEK 293, beta-lactamase ratio, agonist mode, 18 h; series mostly up to 76.7 µM. A digest of the protocol:
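Agonist-mode beta-lactamase reporter assay, HEK 293 cells, 2% charcoal/dextran FBS; cells plated 4 hrs, compound 18 hrs at 37 C, CCF4 2 hrs RT. Normalized to 10 nM T3 (100%) and DMSO (0%); Hill fit gives EC50, efficacy.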

Test [7] can be described thus: qHTS assay for small molecule antagonists of retinoid X receptor alpha signaling (AID 588546; active means well fitted inhibition curve with a large enough effect in the signal ratio, with a control signal flat, not every such curve was filed as active; the % refers to the signal ratio;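 further: cells stimulated with 9-cis-retinoic acid as agonist; on the % scale 0 is the no-effect control and ±100 the full control effect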). The settings on record: HEK293T RXRa-UAS-bla, beta-lactamase ratio, antagonist mode; measured here: W530 green channel, cytotoxicity proxy. A digest of the protocol: (§2)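 Beta-lactamase reporter inhibition, read as CCF4 fluorescence ratio (ex 405, em 460/530 nm) after 2 h at RT. HEK293T UAS-bla cells, 2500/well, were stimulated with 9-cis-RA at 500 or 100 nM final alongside test compound for 18 h at 37 C.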

Test [8] has as its target Retinoic acid receptor RXR-alpha (Homo sapiens) (UniProt P19793). The test is described as above. The settings on record: HEK293T RXRa-UAS-bla, beta-lactamase ratio, antagonist mode. A digest of the protocol: as §2
The nature of test [9]: qHTS assay for small molecule activators of the nuclear factor-kappa B (NF-kB) signaling pathway (AID 651749; active means well fitted activation curve with a large enough effect in the signal ratio; the % refers to the signal ratio; further: % of control where 0% means no effect). The settings on record: NF-kB-bla ME-180 cells, beta-lactamase FRET ratio, 16 h; activation: stronger effect = higher value. Put shortly: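 Readout: beta-lactamase reporter driven by an NF-kB response element, detected fluorescently as loss of FRET. Cells were the ME-180 line, treated 16 hr at 37C with pin-transferred compound.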

The nature of test [10]: qHTS assay for environmental chemicals that activate the Aryl hydrocarbon Receptor (AhR) signaling pathway (AID 651777). Further: % of control where 0% means no effect; nearly all actives have a fitted effect of over 15% in size. The note with it: 1A2-DRE human hepatoma cells, luciferase, 24 h; activation: stronger effect = higher value. Put shortly: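 Following a 24 hr incubation with test chemicals at 37 C and 5% CO2, 1A2-DRE human hepatoma cells received One-Glo reagent; after 30 min at room temperature, luciferase output reflected CYP1A2 induction via AhR.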

For test [11], the target named is Peroxisome proliferator-activated receptor alpha (Homo sapiens) (UniProt Q07869). As to the kind of experiment: qHTS assay for small molecule agonists of the peroxisome proliferator-activated receptor alpha (PPARalpha) signaling pathway (AID 651778). Further: potency means the concentration at half of the fitted maximal effect. On max response: % of control where 0% means no effect. The note with it: PathHunter PPARalpha complementation, chemiluminescence, 6 h; max response: stronger effect = higher value. Put shortly: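 Chemiluminescence from complemented enzyme reported PPARalpha activation in cells after 6 hr of compound treatment at 37 C. The detection reagent was incubated for 60 min at room temperature, and compounds were scored as agonists.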
Peroxisome proliferator-activated receptor alpha (Homo sapiens), sequence (Q07869 whole entry, looked up): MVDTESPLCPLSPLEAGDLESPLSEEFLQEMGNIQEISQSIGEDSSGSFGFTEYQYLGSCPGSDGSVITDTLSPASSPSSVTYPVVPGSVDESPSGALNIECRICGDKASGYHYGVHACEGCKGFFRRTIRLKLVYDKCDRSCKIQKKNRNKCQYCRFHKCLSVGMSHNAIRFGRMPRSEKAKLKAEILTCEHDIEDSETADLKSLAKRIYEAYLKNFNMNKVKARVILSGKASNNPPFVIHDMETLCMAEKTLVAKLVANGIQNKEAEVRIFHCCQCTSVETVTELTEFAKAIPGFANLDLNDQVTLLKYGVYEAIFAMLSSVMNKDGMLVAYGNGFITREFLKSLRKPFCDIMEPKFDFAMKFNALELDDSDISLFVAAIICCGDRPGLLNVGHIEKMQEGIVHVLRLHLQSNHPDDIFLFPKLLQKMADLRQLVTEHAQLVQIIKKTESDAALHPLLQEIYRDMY

Test [12] in a line: qHTS assay for small molecule agonists of the antioxidant response element (ARE) signaling pathway measured by Nrf2-dependant transcriptional activity (AID 720636; active means well fitted curve in the direction sought with a large enough effect in the repeat runs; an effect the other way counts as inactive or inconclusive;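 further: HepG2 cells with an ARE-driven luciferase reporter; % of control where 0% means no effect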). The note with it: ARE-luc HepG2, Nrf2 luciferase reporter, 16 h; series mostly up to 92.4 µM. A digest of the protocol:
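ONE-Glo luminescence, read 30 min after reagent addition at room temperature, reflected ARE reporter activity in HepG2 cells that had been incubated with compound for 16 hr at 37 C in 1% dialyzed FBS.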

Test [13] is described as follows: qHTS assay for small molecule agonists of the antioxidant response element (ARE) signaling pathway measured by Nrf2-dependant transcriptional activity - cell viability counter screen (AID 720653; active means well fitted curve in the direction sought with a large enough effect in the repeat runs; an effect the other way counts as inactive or inconclusive; further: potency means the concentration at half of the fitted maximal effect; on max response: on the % scale 0 is the no-effect control and ±100 the full control effect). The settings on record: ARE-bla HepG2 viability, CellTiter-Glo ATP luminescence, 16 h; max response: stronger effect = lower value. Put shortly:
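Cytotoxicity counter screen: intracellular ATP quantified by CellTiter-Glo luminescence in the same ARE-bla HepG2 plates, after 16 h compound exposure and a 2 h beta-lactamase substrate step.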

Test [14] can be described thus: qHTS assay for cell viability of HEK293 cells (AID 743288). Further: nearly all actives have a fitted effect of over 50% in size. Further: potency means the concentration at half of the fitted maximal effect. The note with it: ATP luminescence (CellTiter-Glo), 18 h; max response: stronger effect = lower value. A digest of the protocol: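 Luminescent ATP quantitation served as the viability read-out. Cells (parental HEK293, 2,000/well) received compounds after at least 5 h at 37 C and were exposed for 18 h before a 30 min room-temperature reagent step.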

The target in test [15] is Nuclear receptor subfamily 1 group I member 2 (Rattus norvegicus) (UniProt Q9R1A7). Nature of the test: qHTS assay for small molecule activators of the rat pregnane X receptor (rPXR) signaling pathway (AID 651751; call rule not given here; further: 0% is about no effect). The note with it: rPXR reporter cells, luciferase (One-Glo), 24 h.
Nuclear receptor subfamily 1 group I member 2 (Rattus norvegicus), sequence (Q9R1A7 whole entry, looked up): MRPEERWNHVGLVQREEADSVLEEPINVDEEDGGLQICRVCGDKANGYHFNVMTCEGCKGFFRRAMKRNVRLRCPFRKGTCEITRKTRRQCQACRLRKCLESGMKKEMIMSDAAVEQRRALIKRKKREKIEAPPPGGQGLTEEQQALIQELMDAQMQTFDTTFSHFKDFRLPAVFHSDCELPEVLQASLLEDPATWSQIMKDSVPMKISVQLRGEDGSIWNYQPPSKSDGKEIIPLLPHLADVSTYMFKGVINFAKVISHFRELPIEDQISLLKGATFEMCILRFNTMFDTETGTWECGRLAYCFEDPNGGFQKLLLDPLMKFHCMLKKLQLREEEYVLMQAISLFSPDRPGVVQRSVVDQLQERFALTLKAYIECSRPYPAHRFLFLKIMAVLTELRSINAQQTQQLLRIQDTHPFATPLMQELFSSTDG
Test [16] in a line: qHTS assay for small molecule activators of the human pregnane X receptor (PXR) signaling pathway (AID 720659; call rule not given here; further: 0% is about no effect). The settings on record: DPX-2 HepG2 CYP3A4-luciferase, 24 h; series mostly up to 92.3 µM.
In test [17] the target is Glucocorticoid receptor (Homo sapiens) (UniProt P04150). Nature of the test: qHTS assay for small molecule agonists of glucocorticoid receptor signaling (AID 588532; active means well fitted curve in the direction sought with a large enough effect in the signal ratio, with a control signal flat; the % refers to the signal ratio;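 further: 100% = dexamethasone at 0.1 µM and 0% = DMSO only wells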). The note with it: HeLa MMTV-bla, beta-lactamase ratio, agonist, 18 h; stronger effect = higher value; percent of dexamethasone control, DMSO zero. Put shortly: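 Agonist-mode qHTS: GRE-driven beta-lactamase in HeLa cells exposed 18 h to titrated compounds (up to 92 uM), then CCF4 ratio read after 2 h at RT; Hill-fitted EC50, efficacy relative to 0.1 uM dexamethasone.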
Glucocorticoid receptor (Homo sapiens), sequence (P04150 whole entry, looked up): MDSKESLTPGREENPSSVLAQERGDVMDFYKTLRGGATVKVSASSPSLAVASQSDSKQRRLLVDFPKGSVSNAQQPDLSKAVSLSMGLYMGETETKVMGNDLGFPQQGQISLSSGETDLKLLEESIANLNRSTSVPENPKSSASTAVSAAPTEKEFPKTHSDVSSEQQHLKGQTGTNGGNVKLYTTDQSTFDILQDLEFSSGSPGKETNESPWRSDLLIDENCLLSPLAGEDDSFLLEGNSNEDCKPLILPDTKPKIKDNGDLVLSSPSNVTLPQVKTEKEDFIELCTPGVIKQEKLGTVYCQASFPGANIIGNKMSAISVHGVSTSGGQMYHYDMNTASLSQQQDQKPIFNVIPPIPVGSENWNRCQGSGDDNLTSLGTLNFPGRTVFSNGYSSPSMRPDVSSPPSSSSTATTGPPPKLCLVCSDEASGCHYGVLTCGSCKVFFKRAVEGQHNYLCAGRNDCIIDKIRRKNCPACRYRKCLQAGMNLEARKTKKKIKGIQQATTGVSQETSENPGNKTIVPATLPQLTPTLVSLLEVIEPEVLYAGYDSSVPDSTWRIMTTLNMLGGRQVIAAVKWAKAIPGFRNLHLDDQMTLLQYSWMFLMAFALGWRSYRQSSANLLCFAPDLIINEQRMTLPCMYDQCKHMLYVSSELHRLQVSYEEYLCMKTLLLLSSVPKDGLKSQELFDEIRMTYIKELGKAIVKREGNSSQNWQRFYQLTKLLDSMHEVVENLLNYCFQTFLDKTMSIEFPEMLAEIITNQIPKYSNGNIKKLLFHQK

For test [18] the target is unchanged. As to the kind of experiment: qHTS assay for small molecule antagonists of glucocorticoid receptor signaling (AID 588533; active means well fitted inhibition curve with a large enough effect in the signal ratio, with a control signal flat, not every such curve was filed as active; the % refers to the signal ratio;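 further: cells stimulated with 2 nM dexamethasone as agonist; on the % scale 0 is the no-effect control and ±100 the full control effect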). The settings on record: HeLa MMTV-bla, GRE beta-lactamase ratio, antagonist mode, 18 h; series mostly up to 76.8 µM. Put shortly: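 Antagonist-mode qHTS: compound titrations added to GRE-bla HeLa cells, then dexamethasone 2 nM final; 18 h, 37 C. CCF4 FRET fluorescence normalized to dexamethasone and DMSO; IC50 from Hill fit.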

Test [19] is described as follows: qHTS assay for small molecule activators of the p53 signaling pathway (AID 651743; active means well fitted activation curve with a large enough effect in the signal ratio, not every such curve was filed as active; the % refers to the signal ratio; further: % of control where 0% means no effect). The note with it: HCT-116 p53RE-bla, beta-lactamase FRET ratio, 16 h; activation: stronger effect = higher value. Put shortly:
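Read-out is fluorescence intensity from the LiveBLAzer B/G FRET substrate, added for 2 hours at room temperature after HCT-116 p53RE-bla cells had been incubated with compounds for 16 hours at 37 C.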

Test [20] is described as follows: qHTS assay for cell viability of the p53RE-bla HCT-116 cell line (AID 743292). Further: nearly all actives have a fitted effect of over 55% in size. Further: potency means the concentration at half of the fitted maximal effect. The settings on record: p53RE-bla HCT-116 viability, ATP luminescence, 16 h; series mostly up to 95 µM. Put shortly:
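After plating at 4,000 cells per well and a 5 h rest at 37 C, HCT-116 cells carrying p53RE-bla received test chemicals in DMSO. Sixteen hours later at 37 C, CellTiter-Glo was added and luminescence recorded following 30 min at room temperature.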

Inconclusive results are not listed. Activity calls are given as the source filed them. Unless noted, the call rests on the fitted dose curve; in most records, active means well fitted curve in the direction sought with a large enough effect; inconclusive means small, poorly fitted or top-dose-only effect, or another doubt; inactive means no such curve, though single readings can be large; an effect the other way counts as inactive or inconclusive.

Peroxisome proliferator-activated receptor delta (Homo sapiens), sequence (Q03181 whole entry, looked up): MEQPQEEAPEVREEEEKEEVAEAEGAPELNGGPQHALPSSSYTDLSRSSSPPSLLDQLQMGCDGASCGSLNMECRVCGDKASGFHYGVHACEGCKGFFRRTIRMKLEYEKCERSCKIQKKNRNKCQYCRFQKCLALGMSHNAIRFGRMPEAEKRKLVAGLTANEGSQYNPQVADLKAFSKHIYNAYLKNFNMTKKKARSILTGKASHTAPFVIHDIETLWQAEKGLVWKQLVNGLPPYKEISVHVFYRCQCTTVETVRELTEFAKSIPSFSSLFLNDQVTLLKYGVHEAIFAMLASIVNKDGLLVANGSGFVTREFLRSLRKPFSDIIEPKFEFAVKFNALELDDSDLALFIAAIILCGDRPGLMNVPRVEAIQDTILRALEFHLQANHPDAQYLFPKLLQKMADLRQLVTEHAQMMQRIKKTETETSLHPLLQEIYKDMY
Vitamin D3 receptor (Homo sapiens), sequence (P11473 whole entry, looked up): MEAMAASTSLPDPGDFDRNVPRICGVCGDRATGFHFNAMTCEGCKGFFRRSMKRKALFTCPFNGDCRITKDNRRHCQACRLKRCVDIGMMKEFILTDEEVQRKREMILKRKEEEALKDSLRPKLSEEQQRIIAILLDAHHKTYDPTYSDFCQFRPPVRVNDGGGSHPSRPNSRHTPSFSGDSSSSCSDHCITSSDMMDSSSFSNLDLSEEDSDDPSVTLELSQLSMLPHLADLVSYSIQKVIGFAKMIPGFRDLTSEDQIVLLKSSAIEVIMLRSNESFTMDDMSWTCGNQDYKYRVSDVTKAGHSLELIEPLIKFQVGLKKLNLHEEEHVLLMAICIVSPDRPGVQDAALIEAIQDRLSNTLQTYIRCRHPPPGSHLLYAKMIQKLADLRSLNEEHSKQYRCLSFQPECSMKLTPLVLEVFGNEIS
Thyroid hormone receptor beta (Homo sapiens), sequence (P10828 whole entry, looked up): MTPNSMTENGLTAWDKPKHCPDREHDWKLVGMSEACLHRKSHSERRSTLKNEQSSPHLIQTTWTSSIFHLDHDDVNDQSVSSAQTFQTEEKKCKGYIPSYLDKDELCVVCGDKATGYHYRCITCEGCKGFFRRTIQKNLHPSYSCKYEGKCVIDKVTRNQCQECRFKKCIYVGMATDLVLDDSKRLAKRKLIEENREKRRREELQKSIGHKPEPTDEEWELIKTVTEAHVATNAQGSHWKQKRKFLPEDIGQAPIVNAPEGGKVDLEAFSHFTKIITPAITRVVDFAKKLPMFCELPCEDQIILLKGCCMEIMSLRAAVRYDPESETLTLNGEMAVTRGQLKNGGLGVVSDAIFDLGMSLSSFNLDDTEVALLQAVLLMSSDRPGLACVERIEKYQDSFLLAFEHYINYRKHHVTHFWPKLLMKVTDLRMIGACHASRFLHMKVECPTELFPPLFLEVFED

As to `CCCCCCCCCCCCCCCO`, the max response in test [1] was -44.9%; in test [7], -3.46%; in test [8], -24% (inactive); in test [11] it was 0.401% (inactive); in test [13], -7.38% (inactive); in test [14] it was -19.2% (inactive). Besides, the max response in test [15] was 3.48% (inactive). For the same compound, the Potency entry in test [2], in [3], in test [5], in [6] and in test [12] was “inactive” each time. The outcome in test [4] and in test [16] was inactive. Further, the activation in test [9] was -1.59% (inactive); in [10], 2.17% (inactive).
`CS(C)=O`: the activation is -5.87% (inactive) in [17], 1.22% (inactive) in [19], 0.392% (inactive) in [9] and 0.193% (inactive) in [10]. The Potency entry in test [18], in test [2], in [3], in test [6] and in test [12] was “inactive” throughout. In addition, the max response is 23% in [1]; -13.1% in test [7]; 10.4% (inactive) in test [8]; 16.4% (inactive) in [13]; 1.99% (inactive) in test [14]; 2.97% (inactive) in test [15]. Besides, the result in test [4] and in test [16] was inactive.
For `CCCCCCCCCC(=O)OC`, the max response in test [1] is -5.35%; in test [7], -11.2%; in test [8], 2.82% (inactive); in test [11], 1.96% (inactive); in [14], -11.5% (inactive); in test [15], -1.31% (inactive). The Potency entry in test [2], in test [5], in test [6], in test [12] and in test [20] was “inactive” each time. The activation was 0.17% (inactive) in [9] and 0.259% (inactive) in [10]. In addition, the call in test [16] was inactive.
In the case of `CO[Si](CCCOCC1CO1)(OC)OC` (stereo unspecified), the activation in test [17] was -3.61% (inactive); in test [9] it was -2.38% (inactive); in test [10], -0.88% (inactive). The Potency result in test [18], in test [2], in test [3], in [5], in [6] and in test [12] was “inactive” throughout. In [20], the Potency result was “inactive”. In addition, the max response in test [1] is 37.6%; in test [7] it was -4.61%; in test [8], -3% (inactive); in [13], -2.05% (inactive); in test [14] it was -2.39% (inactive). In test [4], the outcome was inactive. In addition, the Potency in [11] is 39.8 µM (active).
As to `NC(=O)Cc1cccc2ccccc12`, the activation in test [17] is -1.98% (inactive); in [10] it was 4.55% (inactive). Besides, the Potency result in test [18], in test [2], in test [5], in [12] and in test [20] was “inactive” throughout. Further, the max response was 36.8% in test [1]; 0.786% in test [7]; -0.179% (inactive) in [11]; -4.7% (inactive) in test [13]; -7.9% (inactive) in test [14]; -0.261% (inactive) in test [15]. Besides, the outcome in [16] was inactive.
On to `Oc1ccc(C(c2ccc(O)cc2)C(Cl)(Cl)Cl)cc1`, for which the results for the activation in test [17], in [19] and in test [10] were 1.17% (inactive), -3.4% (inactive) and 10% (inactive), respectively. For the same compound, the Potency entry in test [18], in test [3], in [6], in test [12] and in [20] was “inactive” each time. For the same compound, the outcome in test [4] was inactive. In addition, the max response in test [11] was -1.42% (inactive); in [13], -3.02% (inactive); in [14], -13.2% (inactive); in test [15] it was 2.83% (inactive).
As for `CCCCCCCCCCCC(=O)OC`, the activation was -11.5% (inactive) in [17] and 1.82% (inactive) in test [10]. Also, the result in test [4] was inactive. Also, the figures for the Potency in test [13], in test [14] and in test [20] were 35.5 µM (active), 25.1 µM (active) and 28.2 µM (active), respectively.
Regarding `CCCCCCC(C)(C)S`, the figures for the activation in test [17], in test [9] and in [10] were -11% (inactive), -2.27% (inactive) and -1.46% (inactive), respectively. Further, the Potency entry in test [18], in test [5], in test [6], in test [12] and in test [20] was “inactive” throughout. The max response in test [7] was -14.4%; in test [11] it was -1.64% (inactive); in [13], -9.96% (inactive); in [14], -17.8% (inactive); in [15], -1.98% (inactive). In addition, in test [16], the compound was classed as inactive.
